SMILES strings stand for the structures. Results filed as inconclusive are left out. Unmarked numbers belong to inactive results. The source made the active and inactive calls. Calls come from the whole dose curve; as a rule, active = well fitted cell-killing curve with a large enough effect; inconclusive = small, poorly fitted or top-dose-only effect, or effect the other way; inactive = flat fitted curve, though single readings scatter.

This is an account of results in PubChem BioAssay (NCATS).

What all share (experiment): Primary qHTS to identify gynecologic anti-cancer compounds using libraries of approved drugs and bioactive compounds (AID 1345084); note: nearly all actives have a fitted effect of over 55% in size
In general terms: qHTS replaces the single test concentration by a dilution series.

One experiment concerns C33A. Conditions: Gynecologic cancer cell panel viability, ATPlite luminescence, 48 h; series mostly up to 57.5 µM. The essentials:
(§1)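 ATP-based viability (ATPlite), 1,000 cells/well, 16 h pre-incubation, 48 h compound at 37 C, 5% CO2, 15 min RT before read.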
For orientation: Cellular ATP, detected with luciferase, serves as a proxy for viable cell number.

The next experiment has as its system CAOV3. Conditions: Gynecologic cancer cell panel viability, ATPlite luminescence, 48 h; series mostly up to 57.5 µM. The essentials: as §1
For another experiment, the system named is CASKI. Conditions: Gynecologic cancer cell panel viability, ATPlite luminescence, 48 h; series mostly up to 57.5 µM. An outline of the steps:
as §1

A further experiment has as its system Es-2. Conditions: Gynecologic cancer cell panel viability, ATPlite luminescence, 48 h; series mostly up to 57.5 µM. The essentials:
as §1

A further experiment deals with HeLa. Conditions: Gynecologic cancer cell panel viability, ATPlite luminescence, 48 h; series mostly up to 57.5 µM. The essentials: as §1
The next experiment has as its system Hek293T. Conditions: Gynecologic cancer cell panel viability, ATPlite luminescence, 48 h, control line for the selectivity index; series mostly up to 57.5 µM. An outline of the steps:
as §1

The subject of a further experiment is JEG-3. Conditions: Gynecologic cancer cell panel viability, ATPlite luminescence, 48 h; series mostly up to 57.5 µM. An outline of the steps:
as §1

The next experiment has as its system PA-1. Conditions: Gynecologic cancer cell panel viability, ATPlite luminescence, 48 h; series mostly up to 57.5 µM. The essentials: as §1
Another experiment relates to SKOV3. Conditions: Gynecologic cancer cell panel viability, ATPlite luminescence, 48 h; series mostly up to 57.5 µM. An outline of the steps: as §1
The next experiment has as its system Tov-21-G. Conditions: Gynecologic cancer cell panel viability, ATPlite luminescence, 48 h; series mostly up to 57.5 µM. An outline of the steps:
as §1

A further experiment concerns Tov112D. Conditions: Gynecologic cancer cell panel viability, ATPlite luminescence, 48 h; series mostly up to 57.5 µM. An outline of the steps:
as §1

In another experiment the test system is OV90. Conditions: Gynecologic cancer cell panel viability, ATPlite luminescence, 48 h; series mostly up to 57.5 µM. The essentials:
as §1
% is set by controls: 0 for no effect and ±100 for the full control effect; potency is the fitted concentration of half-maximal effect.

On to `C#CCOc1ccc2c(c1)c(-c1ccc(C(C)C)cc1)nc(=O)n2C(C)C`, for which the Potency entry with C33A, in the experiment with CAOV3, in the experiment on CASKI, in the experiment with Es-2, in the experiment on HeLa and in the experiment with Hek293T was “inactive” each time. Also, the Potency entry in the experiment on JEG-3, with PA-1, in the experiment on SKOV3, in the experiment with Tov-21-G and with Tov112D was “inactive” in each case.

Take `C=C1C(=O)OC2/C=C(\C)CC3C=C(CC/C=C(\C)CCC12)C(=O)O3` (configuration not stated): the Potency entry with C33A, in the experiment on CAOV3, in the experiment on CASKI, in the experiment on Es-2, in the experiment on HeLa and in the experiment on Hek293T was “inactive” each time. For the same compound, the Potency entry with JEG-3, in the experiment on PA-1 and with Tov112D was “inactive” throughout.

Consider `C[C@@H]1O[C@@H](O[C@H]2[C@H](O[C@H]3CC[C@@]4(C)C(CC[C@]5(C)C4C=C[C@]46OC[C@@]7(CCC(C)(C)C[C@H]74)[C@@H](O[C@@H]4O[C@@H](C)[C@H](O)[C@@H](O)[C@H]4O)C[C@]65C)[C@]3(C)CO)O[C@H](CO)[C@@H](O)[C@@H]2O[C@@H]2O[C@H](CO)[C@@H](O)[C@H](O)[C@H]2O)[C@H](O)[C@H](O)[C@H]1O` (some centres not stated), for which the activity change, negative = cytotoxicity in the experiment with C33A is -27.7% [at 11.6 µM]; in the experiment on CAOV3 it was 9.8% [at 11.6 µM]; in the experiment on CASKI, -9.63% [at 11.6 µM]; in the experiment with Es-2 it was -13.3% [at 11.6 µM]; in the experiment on HeLa it was 21.7% [at 11.6 µM]; in the experiment with Hek293T it was -8.24% [at 11.6 µM]. The activity change, negative = cytotoxicity was -15.7% [at 11.6 µM] in the experiment on JEG-3; 2.51% [at 11.6 µM] in the experiment with PA-1; -8.52% [at 11.6 µM] in the experiment with SKOV3; -2.59% [at 11.6 µM] in the experiment with Tov-21-G; -0.84% [at 11.6 µM] in the experiment on Tov112D.

On to `CC(=O)OC1C(OC(=O)c2ccccc2)C2C(=C(C)CCC2(C)C)C23CCC(C)(C2)C(=O)CC13` (configuration not stated), for which the Potency result in the experiment with C33A, in the experiment with CAOV3, in the experiment on CASKI, in the experiment on Es-2, in the experiment on HeLa and in the experiment with JEG-3 was “inactive” each time. Also, the Potency entry with PA-1, in the experiment with Tov-21-G and in the experiment with Tov112D was “inactive” in each case.

For `CCC(C(C)O)n1ncn(-c2ccc(N3CCN(c4ccc(OCC5COC(Cn6cncn6)(c6ccc(F)cc6F)C5)cc4)CC3)cc2)c1=O` (configuration not stated), the Potency result with C33A, with CAOV3, with CASKI, in the experiment on Es-2, with HeLa and with JEG-3 was “inactive” in each case. For the same compound, the Potency result in the experiment on OV90, in the experiment on PA-1, with SKOV3, with Tov-21-G and with Tov112D was “inactive” throughout.

In the case of `CC(C)OC(=O)N1CCC(Oc2ncnc3c2cnn3-c2ccc(S(C)(=O)=O)cc2F)CC1`, the Potency entry with C33A, in the experiment with CAOV3, in the experiment on CASKI, in the experiment on Es-2, in the experiment on HeLa and in the experiment on JEG-3 was “inactive” each time. For the same compound, the Potency result in the experiment with OV90, in the experiment with PA-1, in the experiment with SKOV3, in the experiment with Tov-21-G and with Tov112D was “inactive” each time.

In the case of `CCOc1cc(C(C)(C)C)ccc1C1=N[C@@](C)(c2ccc(Cl)cc2)[C@@](C)(c2ccc(Cl)cc2)N1C(=O)N1CCN(CC(=O)N2CCOCC2)CC1`, the Potency result with C33A, in the experiment with CAOV3, in the experiment with CASKI, in the experiment with Es-2, with Hek293T and in the experiment with JEG-3 was “inactive” in each case. For the same compound, the Potency result in the experiment on OV90, with SKOV3 and in the experiment on Tov112D was “inactive” in each case. Also, the Potency with PA-1 is 10 µM (active).

On to `CCCCNc1ncc(-c2ccc(CN3CCOCC3)cn2)c(NC2CCC(O)CC2)n1` (configuration not stated), for which the Potency entry with C33A, in the experiment on CAOV3, in the experiment with CASKI, in the experiment on Es-2, with Hek293T and with JEG-3 was “inactive” each time. Also, the Potency result with OV90, in the experiment on PA-1, with Tov-21-G and in the experiment on Tov112D was “inactive” throughout.

Regarding `CCN(CC)CCCCCCNc1cc(OC)cc2c(C)ccnc12`, the Potency result in the experiment with C33A, with CAOV3, in the experiment with CASKI, with Es-2, with HeLa and in the experiment with Hek293T was “inactive” throughout. For the same compound, the Potency entry in the experiment with SKOV3 and in the experiment with Tov-21-G was “inactive” throughout.

Turning to `C=C1/C(=C/C=C2\CCC[C@]3(C)[C@@H]([C@@H](C)OCCC(O)(CC)CC)CC[C@@H]23)C[C@@H](O)C[C@@H]1O`, the Potency entry in the experiment on C33A, in the experiment with CAOV3, in the experiment on CASKI, in the experiment with Es-2, in the experiment with HeLa and in the experiment on OV90 was “inactive” each time. Moreover, the Potency result in the experiment on PA-1, in the experiment on SKOV3, in the experiment on Tov-21-G and in the experiment on Tov112D was “inactive” in each case.

For the compound `C=C1CC2[C@@]3(C)C=CC(=O)C(C)(C)C3=C(O)C(=O)[C@@]2(C)C2(C(=O)OC)C(=O)C(C)OC(=O)[C@@]12C` (some centres not stated), the Potency entry with C33A, in the experiment on CAOV3, with CASKI, in the experiment on Es-2, with JEG-3 and in the experiment on Tov-21-G was “inactive” each time. Also, the Potency result in the experiment with Tov112D was “inactive”.

As to `CCCc1cc2c(N3CCN(C4=NCC(C)(C)S4)CC3)ncnc2s1`, the Potency entry in the experiment on C33A, in the experiment with CAOV3, in the experiment with CASKI, with Es-2, in the experiment on HeLa and in the experiment on JEG-3 was “inactive” throughout. The Potency result with PA-1, in the experiment on Tov-21-G and in the experiment with Tov112D was “inactive” each time. Moreover, the Potency with SKOV3 is 25.1 µM (active).

In the case of `COc1ccc2nc3n[nH]c(C)c3c(NCCOCCO)c2c1`, the Potency result in the experiment on C33A, with CAOV3, in the experiment on CASKI, with Es-2, with Hek293T and in the experiment with JEG-3 was “inactive” in each case. Further, the Potency entry in the experiment with OV90, in the experiment on Tov-21-G and in the experiment with Tov112D was “inactive” each time.

On to `N#Cc1ccc2ncnc(NCCc3ccccc3)c2c1`, for which the Potency result with C33A, in the experiment on CAOV3, in the experiment on CASKI, in the experiment with Es-2, in the experiment with HeLa and in the experiment on JEG-3 was “inactive” in each case. Moreover, the Potency result in the experiment with OV90, in the experiment on PA-1, in the experiment with SKOV3, in the experiment with Tov-21-G and in the experiment on Tov112D was “inactive” in each case.
